Source: PubChem (National Center for Advancing Translational Sciences (NCATS))
Giardia FBPA inh-1: Giardia lamblia aldolase inhibition | Potency, µM (top dose mostly 59.6 µM), for the others: at the highest dose activity, negative = inhibition, hits mostly inhibitors | A8B2U2 | purified Giardia FBPA | 0.71% of 290,000 active; note: nearly all actives have a fitted effect of over 55% in size
Target sequence (A8B2U2 whole entry, looked up): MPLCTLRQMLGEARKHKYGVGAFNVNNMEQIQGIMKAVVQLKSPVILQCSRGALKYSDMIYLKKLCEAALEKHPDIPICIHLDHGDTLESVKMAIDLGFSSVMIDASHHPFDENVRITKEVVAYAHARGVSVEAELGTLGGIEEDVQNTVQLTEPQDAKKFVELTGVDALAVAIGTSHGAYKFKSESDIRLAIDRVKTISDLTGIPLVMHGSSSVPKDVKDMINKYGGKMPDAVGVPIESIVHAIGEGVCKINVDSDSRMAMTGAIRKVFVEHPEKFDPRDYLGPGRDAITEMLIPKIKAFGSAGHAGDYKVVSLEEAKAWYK
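Giardia FBPA (40 nM reagent) was preincubated 10 min at RT with compound (up to 57.5 uM final), then substrate plus GAPDH/TPI/NAD/arsenate coupling system with diaphorase/resazurin was added; resorufin fluorescence (525/598 nm) was read after 20 min.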
Cruzain inh noDet: cruzain (T. cruzi) inhibition without detergent; AID 1476; P25779; 2.3% of 200,000 active; purified cruzain, Z-FR-AMC fluorescence, no detergent; Potency, µM, without a hit: max response, negative = inhibition, most hits filed as inhibitors;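 note: plate controls were enzyme without inhibitor for no effect and buffer without enzyme for full effect; nearly all actives have a fitted effect of over 40% in size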
Target sequence (P25779 123-467 limits assumed): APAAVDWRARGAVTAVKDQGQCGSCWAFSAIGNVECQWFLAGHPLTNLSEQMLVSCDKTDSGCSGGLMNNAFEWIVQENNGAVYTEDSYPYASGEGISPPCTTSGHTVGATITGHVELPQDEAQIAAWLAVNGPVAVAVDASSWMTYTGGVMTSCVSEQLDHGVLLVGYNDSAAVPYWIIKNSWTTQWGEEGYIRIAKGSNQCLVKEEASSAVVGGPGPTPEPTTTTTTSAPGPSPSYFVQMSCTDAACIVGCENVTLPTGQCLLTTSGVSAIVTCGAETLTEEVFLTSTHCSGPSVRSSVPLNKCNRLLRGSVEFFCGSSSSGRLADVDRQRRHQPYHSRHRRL
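Detergent-free condition (0.00005% Triton X-100) in acetate buffer pH 5.5 with DTT. 1.5 nM enzyme and compound were pre-mixed 15 min, then 2 uM Z-FR-AMC substrate added; reaction progress from fluorescence change between first and third reads (60 s).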
Cruzain inh Det: inhibitors of Trypanosoma cruzi cruzain with detergent; P25779; purified cruzain, Z-FR-AMC fluorescence, 0.01% Triton; Potency, µM, for inactives: max response, negative = inhibition, usual class: inhibitors; 0.43% of 200,000 active;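 note: plate controls were neutral wells for no effect and buffer without enzyme for full effect; nearly all actives have a fitted effect of over 40% in size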
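Read-out: AMC fluorescence (360 nm excitation, 450 nm emission), four reads over 2 min, first-to-third difference used. Conditions: cruzain 1.5 nM, Z-FR-AMC 2 uM, pH 5.5 acetate, 5 mM DTT, 0.01% Triton X-100.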
Giardia growth: blocks growth of Giardia lamblia trophozoites; Giardia lamblia trophozoite growth inhibition; 5% of 1,500 active; Potency, µM (top dose mostly 57.5 µM), without a hit: top-dose activity change, negative = inhibition, most hits filed as inhibitors; shares compounds with Giardia FBPA inh-1;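 note: trophozoites exposed to compound for 48 h at 37 °C; nearly all actives have a fitted effect of over 70% in size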
Mammalian tox: counter-screen for Giardia aldolase inhibitors: mammalian cell toxicity; mammalian cell viability counter-screen, qHTS; Potency, µM (titrated, usually from 57.5 µM), without a hit: top-dose viability change, negative = toxicity, actives largely listed as inhibitors; shares compounds with Giardia FBPA inh-1; 4% of 1,500 active; AID 2786;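 note: Chinese hamster ovary cells used as mammalian cytotoxicity surrogate; viability measured as cellular ATP by luminescence; compound exposure lasted 48 h before reading; nearly all actives have a fitted effect of over 60% in size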
Giardia FBPA inh-2: confirmation of Giardia fructose-bisphosphate aldolase inhibitors; 5% of 1,500 active; Potency, µM (top dose mostly 57.5 µM), for the others: at the highest dose activity change, negative = inhibition, hits mostly inhibitors; AID 2787; purified Giardia aldolase enzyme activity, qHTS; shares compounds with Giardia FBPA inh-1; note: nearly all actives have a fitted effect of over 45% in size
Rabbit FBPA inh: blocks rabbit muscle aldolase in Giardia aldolase selectivity test; shares compounds with Giardia FBPA inh-1; Rabbit muscle FBPA enzyme inhibition, selectivity counter-screen; Potency, µM (highest dose often 57.5 µM), for inactives: at the highest dose activity, negative = inhibition, most hits filed as inhibitors; 4% of 1,500 active; AID 2794; note: nearly all actives have a fitted effect of over 60% in size
GAPDH counter: counter-screen for Giardia aldolase inhibitors: GAPDH coupling enzyme. shares compounds with Giardia FBPA inh-1. GAPDH coupling enzyme counterscreen, biochemical, qHTS. Potency, µM (top dose mostly 57.5 µM), for the others: at the top dose activity change, negative = inhibition, most hits filed as inhibitors. 6% of 1,500 active. AID 2795; note: nearly all actives have a fitted effect of over 55% in size
* = called active by the depositor; ? = inconclusive; . = not tested or not shown; [ ] = dose if it differs, or a comment. Only a selection was taken, and hits are over-represented in it overall. Calls come from the whole dose curve; as a rule, active = well fitted curve in the direction sought with a large enough effect; inconclusive = small, poorly fitted or top-dose-only effect, or another doubt; inactive = no such curve, though single readings can be large; an effect the other way counts as inactive or inconclusive. Unless noted, % is set by controls: 0 for no effect and ±100 for the full control effect; potency is the fitted concentration of half-maximal effect.

SMILES	Giardia FBPA inh-1	Cruzain inh noDet	Cruzain inh Det	Giardia growth	Mammalian tox	Giardia FBPA inh-2	Rabbit FBPA inh	GAPDH counter
Cc1ccc(NNC(N)=S)cc1Cl	18µM*	.	.	-22%	13%	-6%	3%	-6%
COC(=O)Oc1nsnc1N1CCOCC1	14µM*	-7%	1%	-28%	10%	-13%	?	?
COC(=O)c1c(NC(=O)C2c3ccccc3Oc3ccccc32)sc2c1CCC(C)C2 (stereo not drawn)	.	-23%	-3%	.	.	.	.	.
COc1cccc(N(CC(=O)N2CCC(C)CC2)S(=O)(=O)c2ccc(C)cc2)c1	.	6%	-3%	.	.	.	.	.
CCCCCCCCCCC(C)=O	8%	.	.	.	.	.	.	.
CN(C)C(=O)c1cn(-c2ccccc2)nc1-c1cc2ccccc2oc1=O	10%	.	.	.	.	.	.	.
Cc1ccc(NC(=O)C(Cc2ccccc2)n2cccc2)cc1C (stereo not drawn)	.	11%	-6%	.	.	.	.	.
CCCCCCCC/C=C\CCCCCCCC(=O)N(CCO)CCO	.	?	1%	.	.	.	.	.
O=C(Cn1ncc2c(Cl)cccc21)NCc1cccc(Br)c1	.	-1%	-3%	.	.	.	.	.
CCc1ccccc1NC(=O)CSc1nc2c(c(-c3ccco3)c1C#N)CCCC2	2%	-17%	-7%	.	.	.	.	.
CCOC(=O)C(=O)Nc1cc(C)nn1-c1nc2ccccc2[nH]1	-8%	.	.	.	.	.	.	.
O=C(N/N=C/c1ccccn1)C(=O)N1CCCCCC1	18µM*	.	.	20%	0%	7%	1%	4%
CCOC(=O)c1[nH]c(C)c(CCC(=O)NCc2ccccc2Cl)c1C	.	4%	1%	.	.	.	.	.
CCCCN(CC)Cc1ccc(CNC(=S)Nc2c(C)cc(C)cc2C)o1	13µM*	.	.	26%	-14%	-10%	2%	5%
Cc1cc(NC(=O)CC#N)n(-c2nc3ccccc3[nH]2)n1	16µM*	.	.	-8%	-16%	0%	3%	7%
COc1ccc(NC(=O)Cn2c(=O)n(-c3ccccc3)c(=O)c3c4c(sc32)CCCC4)cc1	.	3%	-1%	.	.	.	.	.
NCCP(=O)(O)O	.	4%	1%	.	.	.	.	.
Cc1ccc(S(=O)(=O)C(CNC(=O)c2ccccc2F)c2cccs2)cc1 (stereo not drawn)	.	-12%	2%	.	.	.	.	.
COc1ccc(OC)c(-c2ccc(C(=O)O)o2)c1	23%[89.2 µM]	6%	-26%	.	.	.	.	.
O=C(O)COc1ccc(Br)cc1/C=N\Nc1ccccn1	11µM*	.	.	-20%	-7%	4%	10%	15%
Cc1nc(N2CCN(S(=O)(=O)c3ccc(F)cc3)CC2)c2c(C)c(C)sc2n1	2%	-12%	-3%	.	.	.	.	.
S=c1[nH]nc(CCCc2n[nH]c(=S)o2)o1	0.5µM*	.	.	15%[38.3 µM]	-10%	?	14%	-1%
COc1cccc(CN(C(=O)c2oc3cc(C)ccc3c2C)C2CCS(=O)(=O)C2)c1 (stereo not drawn)	.	?	-7%	.	.	.	.	.
CS(=O)(=O)N(Cc1ccccc1)c1ccc(C(=O)Nc2ccc(Cl)cc2)cc1	.	1%	2%	.	.	.	.	.
CCN(CC(=O)Nc1ccc(NC(C)=O)cc1)CC(=O)Nc1ccc(Cl)c(Cl)c1	7.9µM*	.	.	-6%[10.4 µM]	-6%	7%	5%	5%
SMILES	Giardia FBPA inh-1	Cruzain inh noDet	Cruzain inh Det	Giardia growth	Mammalian tox	Giardia FBPA inh-2	Rabbit FBPA inh	GAPDH counter
COc1ccc(NS(=O)(=O)c2c(C)cc(C)cc2C)cn1	?	.	.	-13%[38.3 µM]	1%	-17%	-20%	-20%
CCN(CC)CC[n+]1ccc2c(C)c3[nH]c4ccccc4c3c(C)c2c1	.	-12%	-5%	.	.	.	.	.
CC(C)C(=O)NCCc1nc2ccccc2n1CCCOc1ccc(Cl)cc1	-4%	22%	-2%	.	.	.	.	.
Cc1ccc2nc(/C(C#N)=C/c3ccccc3C(=O)O)[nH]c2c1	-2%	.	.	.	.	.	.	.
C=C1C(=O)[C@]23[C@H](O)[C@H]1CC[C@H]2[C@@]12COC3(O)[C@H](O)[C@@H]1C(C)(C)CC[C@@H]2O	11%	-1%	-4%	.	.	.	.	.
Cc1cc(C)cc(NC(=S)/C(=C(\[O-])c2ccc(Cl)cc2Cl)[n+]2ccc(C(C)(C)C)cc2)c1	6%	.	.	.	.	.	.	.
Cc1ccc2oc(=O)c(/C=C(\O)c3ccco3)nc2c1	20µM*	.	.	12%	8%	-17%	1%	-2%
O=C(O)c1ccc(N/C(=N\S(=O)(=O)c2ccc(Cl)cc2)c2ccccc2)cc1	3%	.	.	.	.	.	.	.
CCOC(=O)/C(C#N)=N/Nc1c(C)n(C)n(-c2ccccc2)c1=O	16µM*	.	.	-5%[10.4 µM]	-1%	0%	-4%	-3%
CCOC(=O)c1sc(NCc2ccco2)c(-c2nc3ccccc3s2)c1N	-10%	?	-6%	.	.	.	.	.
COc1cc(/C=C/C(=O)c2c(O)cc(C)oc2=O)cc(OC)c1O	16µM*	?	2%	-3%[10.4 µM]	-12%	?	?	?
